Laboratory results: PubChem BioAssay
A number with no mark means an inactive call. The source made the active and inactive calls.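 The calls were made as follows: active = compounds that lower survival of DLD-1 colon cancer cells in the luminescence readout, no cutoff given; inactive = the rest.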

Test: NPC library primary testing for decreased DLD-1 cell viability via CellTiter-Glo (AID 1117346)
Settings: DLD-1 viability, CellTiter-Glo luminescence; at 20 µM (top of the series)

| Compound | viability decrease (inhibition) |
| --- | --- |
| Cc1cc(=O)c2c(O)c3c(O)cc(=O)c4c3c3c(cc(O)c1c23)C(C)(C)C=4O | 101% (active) |
| CC(C)OC(=O)OCOP(=O)(CO[C@H](C)Cn1cnc2c(N)ncnc21)OCOC(=O)OC(C)C | 47.8% |
| O=C(O)c1ccc(-n2nc(-c3ccccc3O)nc2-c2ccccc2O)cc1 | 93.6% (active) |
| COc1ccc(-c2ccc3cc(C(=O)O)ccc3c2)cc1C12CC3CC(CC(C3)C1)C2 | 102% (active) |
| COCCCN1CCC(NC(=O)c2cc(Cl)c(N)c3c2OCC3)CC1 | -4.2% |
| CCOC(=O)c1c(C)n(C)c2ccc(O)cc12 | -0.8% |
| NCCCC(N)(C(=O)O)C(F)F (stereo unspecified) | 36% |
| CN1CCCN=C1/C=C/c1cccs1 | -4.2% |
| CC(=O)N[C@H]1[C@H]([C@H](O)[C@H](O)CO)OC(C(=O)O)=C[C@@H]1N=C(N)N | 2.95% |
| O=[N+]([O-])c1cncn1CCN1CCOCC1 | -11.2% |
| C=CC(=O)Nc1cc2c(Nc3ccc(F)c(Cl)c3)ncnc2cc1OCCCN1CCOCC1 | 101% (active) |
| Cc1ccc(C(=O)c2cc(O)c(O)c([N+](=O)[O-])c2)cc1 | 67.5% (active) |
| Cc1nnc(C(=O)NC(C)(C)c2nc(C(=O)NCc3ccc(F)cc3)c(O)c(=O)n2C)o1 | 6.7% |
| Cc1ccccc1C(=O)Nc1ccc(C(=O)N2CCCC(O)c3cc(Cl)ccc32)c(C)c1 (stereo unspecified) | 21.9% |
| COc1ccc2cccc(CCNC(C)=O)c2c1 | 3.3% |
| Cc1cc2c(cc1CC(=O)c1sccc1S(=O)(=O)Nc1onc(C)c1Cl)OCO2 | -17.2% |
